Format in all cases: functional
In test [1] the test system is Plasmodium falciparum. As to the kind of experiment: GSK_TCMDC: Inhibition of Plasmodium falciparum 3D7 in whole red blood cells, using parasite LDH activity as an index of growth. Test compounds present at 2uM.
Test [2] has as its system Plasmodium falciparum. As to the kind of experiment: GSK_TCMDC: Inhibition of Plasmodium falciparum Dd2 in whole red blood cells, using parasite LDH activity as an index of growth. Test compounds present at 2uM.
Another test relates to HepG2. As to the kind of experiment: GSK_TCMDC: Percent inhibition of human HepG2 cell line. Test compounds present at 10uM.

Each structure is given as a SMILES string.

As to `CCCCCCN1CCC(NCc2cccc(C(F)(F)F)c2)CC1.O=C(O)C(F)(F)F`, the Inhibition (commonly the relative decrease from the control value, in per cent) in the test with Plasmodium falciparum [1] was found to be 100%; in the test on Plasmodium falciparum [2], 82%; in the test with HepG2, 18%.

In the case of `Cc1nc(N/C=C/c2ccc(O)cc2)cc(N2CCCC2)n1`, the Inhibition came out at 93% in the test with Plasmodium falciparum [1], 54% in the test on Plasmodium falciparum [2] and 0% with HepG2.

For the molecule `Cl.O=c1cc(NCCCNCc2cc3c(Cl)cc(Cl)cc3[nH]2)[nH]c2ccccc12`, the Inhibition in the test on Plasmodium falciparum [1] amounted to 100%; in the test with Plasmodium falciparum [2], 0%; with HepG2 it was 0%.

Consider `CC1(C)N=C(N)N=C(N)N1c1cccc(C(F)(F)F)c1.Cl`, for which the figures for the Inhibition in the test with Plasmodium falciparum [1], in the test with Plasmodium falciparum [2] and with HepG2 were 95%, 68% and 60%, respectively.

For `CN1CCN(c2ccc(-c3cc(-c4cc(F)c(F)c(F)c4)cnc3N)cc2)CC1`, the results for the Inhibition in the test with Plasmodium falciparum [1], in the test with Plasmodium falciparum [2] and in the test with HepG2 were 88%, 12% and 58%, respectively.

Take `COc1ccc2ccccc2c1CCCCN1CCN(CC(c2ccc(F)cc2)N2CCC2)CC1.O=C(O)C(F)(F)F` (configuration not stated): the Inhibition is reported as 98% with Plasmodium falciparum [1], 51% in the test with Plasmodium falciparum [2] and 51% with HepG2.

For `CCc1ccc(O)c(-c2cc(C(=O)Nc3ccc(OC)c(Cl)c3)[nH]n2)c1`, the figures for the Inhibition in the test with Plasmodium falciparum [1], with Plasmodium falciparum [2] and in the test with HepG2 were 93%, 97% and 15%, respectively.

Consider `CCc1ccc(CN2CCC(CNC(=O)c3cc(-c4cccc(F)c4)cs3)C2)cc1.O=C(O)C(F)(F)F` (configuration not stated), for which the Inhibition with Plasmodium falciparum [1] was found to be 84%; with Plasmodium falciparum [2], 4%; in the test with HepG2, 23%.

`O=C(C=Cc1cccs1)Nc1ccc(-c2nc3ccccc3[nH]2)cc1`: the Inhibition turned out to be 83% in the test on Plasmodium falciparum [1], 3% in the test on Plasmodium falciparum [2] and 0% with HepG2.

`Cl.Clc1ccc2c(NCCc3ccccc3)ccnc2c1`: the Inhibition worked out at 93% in the test on Plasmodium falciparum [1], 99% in the test with Plasmodium falciparum [2] and 31% in the test with HepG2.

On to `O=C(Cn1c(CCc2cccc(F)c2F)cc(=O)c2cccnc21)N(CCN1CCCC1)Cc1ccc(-c2ccc(C(F)(F)F)cc2)cc1.O=C(O)C(O)C(O)C(=O)O`, for which the Inhibition amounted to 99% in the test with Plasmodium falciparum [1], 64% with Plasmodium falciparum [2] and 48% in the test on HepG2.

Turning to `N#Cc1ccc(N[C@@H](CC2CCCCC2)C(=O)NCc2cc(Cl)cc(Cl)c2)c2ccccc12.O=C(O)C(F)(F)F`, the Inhibition with Plasmodium falciparum [1] was found to be 94%; with Plasmodium falciparum [2] it was 88%; with HepG2 it was 34%.

For `Nc1ncnc2nc(-c3ccc(F)cc3)cc(-c3ccc(NC(=O)c4ccccc4)cc3)c12`, the figures for the Inhibition in the test with Plasmodium falciparum [1], in the test with Plasmodium falciparum [2] and with HepG2 were 100%, 97% and 0%, respectively.

`N#Cc1ccc(CN2CCCN(Cc3cccc(NC(=O)c4ccc(-c5ccccc5)cc4)c3)CC2)cc1.O=C(O)C(F)(F)F`: the Inhibition with Plasmodium falciparum [1] is on record as 88%; in the test with Plasmodium falciparum [2], 12%; with HepG2, 33%.

Regarding `Br.C[C@@H](COc1ccc(-c2ccccc2)cc1)CON1C(N)=NC(N)=NC1(C)C`, the Inhibition with Plasmodium falciparum [1] was 96%; in the test on Plasmodium falciparum [2], 96%; in the test on HepG2, 62%.

Consider `O=C(Nc1ccc2c(c1)CCN2C1CCN(Cc2cccc(F)c2F)C1)c1ccco1` (configuration not stated), for which the Inhibition with Plasmodium falciparum [1] is 87%; with Plasmodium falciparum [2] it was 90%; in the test with HepG2, 0%.

On to `CCCCOc1cc(CNCCCCCCNCc2cc(OCCCC)cc3ccccc23)c2ccccc2c1.CS(=O)(=O)O`, for which the Inhibition was 100% with Plasmodium falciparum [1], 92% in the test on Plasmodium falciparum [2] and 99% in the test on HepG2.

`O=C(/C=C/c1ccc(Cl)c(Cl)c1)N1CCC(NCc2c[nH]c3ccccc23)CC1`: the Inhibition with Plasmodium falciparum [1] turned out to be 94%; with Plasmodium falciparum [2] it was 4%; with HepG2, 36%.

With `Cc1n[nH]c2cc(F)c(-c3cc(OC[C@@H](N)Cc4ccccc4)cnc3-c3ccoc3)cc12.O=C(O)C(F)(F)F`, the values for the Inhibition in the test on Plasmodium falciparum [1], with Plasmodium falciparum [2] and with HepG2 were 95%, 15% and 22%, respectively.

With `COc1cc(/C=N/Nc2nc(Nc3ccccc3)nc(Nc3ccccc3)n2)ccc1OCc1ccccc1[N+](=O)[O-]`, the Inhibition is 98% in the test with Plasmodium falciparum [1], 18% with Plasmodium falciparum [2] and 8% in the test on HepG2.

As for `Cc1nnc2c(N(C(=O)NCCc3ccccc3)C(=O)NCCc3ccccc3)cc3cc(Cl)ccc3n12`, the Inhibition in the test on Plasmodium falciparum [1] worked out at 91%; with Plasmodium falciparum [2] it was 34%; in the test with HepG2, 0%.

`CCOC(=O)NC1=NC(C)(C)N(OCc2ccc(Cl)c(Cl)c2)C(NC(=O)OCC)=N1`: the figures for the Inhibition in the test with Plasmodium falciparum [1], in the test on Plasmodium falciparum [2] and in the test with HepG2 were 98%, 4% and 65%, respectively.

In the case of `O=C(/C=C/c1ccc(Cl)c(Cl)c1)NCCCCCN1CCC(CCNC(=O)C2(c3ccc(Cl)cc3)CC2)CC1`, the figures for the Inhibition in the test on Plasmodium falciparum [1], in the test on Plasmodium falciparum [2] and in the test on HepG2 were 91%, 16% and 96%, respectively.

On to `CCOC(=O)c1ccc(-c2cnoc2-c2cc(CC)c(OC)cc2O)o1`, for which the Inhibition in the test on Plasmodium falciparum [1] worked out at 100%; with Plasmodium falciparum [2], 97%; in the test on HepG2, 12%.

Turning to `COc1cc(Nc2ccnc3ccc(C(F)(F)F)cc23)ccc1OCCCc1ccccc1`, the Inhibition with Plasmodium falciparum [1] amounted to 99%; in the test on Plasmodium falciparum [2], 51%; with HepG2, 11%.

With `O=C(Cc1ccc(Nc2nccc(Nc3cccc4[nH]ncc34)n2)cc1)Nc1ccc(C(F)(F)F)cc1`, the Inhibition with Plasmodium falciparum [1] was 100%; in the test with Plasmodium falciparum [2], 69%; with HepG2, 12%.

As for `CCN(CCCN1CCCCC1)c1cc(C)nc(Nc2cc(C(F)(F)F)ccc2C)n1.O=C(O)C(F)(F)F`, the values for the Inhibition with Plasmodium falciparum [1], in the test on Plasmodium falciparum [2] and with HepG2 were 96%, 41% and 35%, respectively.

Take `Cc1ccc(/C=C/C(=O)NCCCCCN2CCC(c3c[nH]c4ccccc34)CC2)cc1`: the Inhibition stood at 86% in the test on Plasmodium falciparum [1], 7% in the test with Plasmodium falciparum [2] and 36% in the test on HepG2.

In the case of `CC(=O)Nc1ccc2[nH]cc(C3CCN(CCC4CCN(C(=O)/C=C/c5ccc(Cl)c(Cl)c5)CC4)CC3)c2c1`, the Inhibition turned out to be 95% with Plasmodium falciparum [1], 7% with Plasmodium falciparum [2] and 13% in the test with HepG2.

For the origin of these results see ChEMBL document CHEMBL1157539, “Thousands of chemical starting points for antimalarial lead identification” (Nature, 2010).
